Results: PubChem BioAssay (NCATS)
Results filed as inconclusive are left out. Calls of active or inactive are those of the source. Unless noted, the call rests on the fitted dose curve; in most records, active means well fitted curve in the direction sought with a large enough effect; inconclusive means small, poorly fitted or top-dose-only effect, or another doubt; inactive means no such curve, though single readings can be large; an effect the other way counts as inactive or inconclusive.

Tests used:
[1] = Cell Viability - BJ (AID 421; calls by dose curve;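 further: potency means the concentration at half of the fitted maximal effect; cells exposed to compound for 40 hours at 37 °C before readout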); conditions: BJ fibroblast viability, qHTS
In short: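 Normal human BJ foreskin fibroblasts, 1500/well in complete medium, treated 40 hr at 37 °C. Cellular ATP by CellTiter-Glo luminescence; normalized to DMSO and 100 uM tamoxifen, AC50 from Hill fit.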

[2] = Cell Viability - Jurkat (AID 426;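 active means dose-dependent loss of cell ATP signal giving a full or clear fitted curve, ranked by lower potency value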; further: potency means the concentration at half of the fitted maximal effect); conditions: qHTS
In short: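 Jurkat (clone E6-1, human T-cell leukemia) cells, 5000/well in complete medium, were exposed to compound for 40 hr at 37 °C. Viability was read as intracellular ATP by CellTiter-Glo luminescence; AC50 came from Hill fits of concentration-response data.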

[3] = Cell Viability - Hek293 (AID 427;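 active means compounds whose dose-response curve shows a full or clear partial loss of cell viability, called from curve shape rather than a numeric limit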;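 further: potency means the concentration at half of the fitted maximal effect; cells exposed to compound for 40 hours at 37 °C before reading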); conditions: qHTS
In short: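 HEK293 cells in complete medium were exposed to compound for 40 hr at 37 °C, then cellular ATP was read by CellTiter-Glo luminescence. Data were normalized to DMSO (basal) and 100 uM tamoxifen (100% inhibition), and AC50 came from Hill fits.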

[4] = Cell Viability - HepG2 (AID 433; calls by dose curve;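 further: potency means the concentration at half of the fitted maximal effect; potency for ATP loss meaning cytotoxicity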); conditions: qHTS
In short: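 In this qHTS format, a 40 h, 37 °C compound incubation of HepG2 cells in complete medium precedes a 20 min CellTiter-Glo step at room temperature. Tamoxifen and doxorubicin serve as positive controls; Hill-equation fits yield AC50.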

[5] = Cell Viability - MRC5 (AID 434; calls by dose curve;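 further: potency means the concentration at half of the fitted maximal effect; potency reflects cytotoxicity seen as loss of intracellular ATP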); conditions: MRC5 lung fibroblast viability, qHTS
In short: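 MRC5 normal human lung fibroblasts (1500/well) were treated with compounds for 40 hr at 37 °C in complete medium, and viable cells were measured as intracellular ATP by CellTiter-Glo luminescence. AC50 came from Hill fits, normalized to DMSO and 100 uM tamoxifen.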

[6] = Cell Viability - SK-N-SH (AID 435; calls by dose curve;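 further: potency means the concentration at half of the fitted maximal effect; compound exposure lasted 40 h at 37 °C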); conditions: SK-N-SH neuroblastoma cell viability qHTS
In short: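 Human neuroblastoma line, 40 h exposure at 37 °C, ATP quantified via luciferase luminescence; DMSO and 100 uM tamoxifen define 0 and 100% inhibition for AC50 fitting.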

[7] = molecular target: Mitogen-activated protein kinase 10 (Mus musculus) (UniProt Q61831); assay: JNK3 AlphaScreen Assay (AID 530; active means well fitted curve in either direction with a large enough effect, not every such curve was filed as active;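 further: kinase came from lysate of stimulated human HepG2 cells; signal reports phosphorylation of biotinylated GST-cJun 1-79 at Ser73 with 10 µM ATP; on the % scale 0 is the no-effect control and ±100 the full control effect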)
In short: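 JNK3 came from HepG2 lysates pre-activated with IL-1beta and TNF-alpha and phosphorylated biotinylated GST-cJun (1-79) at 10 uM ATP, pH 7.6, room temperature. Compounds were titrated. AlphaScreen signal used anti-phospho-cJun (Ser73) antibody.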

[8] = Cell Viability - N2a (AID 540); conditions: N2a mouse neuroblastoma cell viability; at 92.2 µM (top of the series);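 further: plate controls were DMSO alone for no effect and tamoxifen control for full effect; nearly all actives have a fitted effect of over 45% in size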
In short: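 Mouse neuroblastoma N2a cells (1500/well) were preincubated 5 hr at 37 °C, then exposed to compounds for 40 hr at 37 °C in complete medium. Viability was read as intracellular ATP by CellTiter-Glo luminescence; AC50 from Hill fits.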

[9] = Cell Viability - HUV-EC-C (AID 542); further: on the % scale 0 is the no-effect control and ±100 the full control effect; nearly all actives have a fitted effect of over 35% in size
In short: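 HUV-EC-C normal human vascular endothelial cells, 1000 cells/well, pre-incubated 5 hr at 37 °C, then exposed to compounds for 40 hr at 37 °C in complete medium. Viability measured as intracellular ATP by CellTiter-Glo luminescence; AC50 from Hill fits.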

[10] = Cell Viability - H-4-II-E (AID 543); further: on the % scale 0 is the no-effect control and ±100 the full control effect; nearly all actives have a fitted effect of over 35% in size
In short: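 Rat hepatoma H-4-II-E cells (1500/well) were plated, incubated 5 hr at 37 °C, then exposed to compounds for 40 hr at 37 °C. Cellular ATP was read by CellTiter-Glo luminescence; AC50 came from Hill-equation fits of concentration-response data.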

[11] = Cell Viability - SH-SY5Y (AID 544); conditions: SH-SY5Y neuroblastoma cell viability; viability change, negative = cytotoxic: at 92.2 µM (top of the series); further: nearly all actives have a fitted effect of over 55% in size
In short: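 Human neuroblastoma SH-SY5Y cells (1500/well) in complete medium were exposed to compounds for 40 hr at 37 °C; intracellular ATP was then quantified by CellTiter-Glo luminescence after 20 min at room temperature. AC50 came from Hill-equation concentration-response fits.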

[12] = Cell Viability - Renal Proximal Tubule (AID 545); conditions: renal proximal tubule cells viability; at 91.7 µM (top of the series), primary cells of rat origin unless noted; further: nearly all actives have a fitted effect of over 40% in size
In short: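 In this qHTS format, normal rat kidney-derived proximal tubule cells in complete culture medium receive compound titrations, then sit 40 hours at 37 °C before luciferase-based ATP quantitation; potency is reported as AC50 from concentration-response curves.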

[13] = Cell Viability - Mesenchymal (AID 546);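 further: cells exposed to compound for 40 hours before reading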
In short: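 Normal human renal glomerulus-derived kidney mesenchymal cells, 1000 per well in complete medium, were treated with compounds for 40 hr at 37 °C. Viability was read as intracellular ATP by CellTiter-Glo luminescence; AC50 values came from Hill-equation fits of qHTS concentration-response data.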

[14] = Cellular Toxicity (caspase-3) HepG2 (AID 654);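 further: cells exposed to compound for 16 hours before reading; 0% = DMSO alone and 100% = caspase signal from 100 µM tamoxifen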
In short: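 HepG2 cells (1500/well) in complete medium were treated with compounds for 16 hr at 37 °C. Caspase-3/7 activity was then read as luminescence from peptide-aminoluciferin cleavage. AC50 came from Hill fits, normalized to DMSO and 100 uM tamoxifen.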

[15] = Cellular Toxicity (caspase-3) Jurkat (AID 655); conditions: Jurkat caspase-3 activation, luminescence, DMSO = 0%, tamoxifen = 100%; at 92.2 µM (top of the series);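 further: cells exposed to compound for 16 h at 37 °C before reading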
In short: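 qHTS in human Jurkat T-cell leukemia line: 16 hr compound treatment at 37 °C, caspase-3/7 activity measured by Caspase-Glo luminescence. AC50 derived from Hill equation.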

[16] = Cellular Toxicity (caspase-3) SHSY5Y (AID 657)
In short: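 Readout: caspase-cleaved peptide-aminoluciferin substrate driving luciferase light in SH-SY5Y neuroblastoma cells after 16 h treatment. Response normalized to DMSO and 10 uM staurosporine controls.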

[17] = Cellular Toxicity (caspase-3) BJ (AID 658)
In short: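 Luminescent aminoluciferin-substrate cleavage reports caspase 3/7 activity in normal human BJ fibroblasts after 16 hr compound exposure at 37 °C. Normalized to DMSO (basal) and 10 uM staurosporine (100%); AC50 from Hill fit of concentration-response.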

[18] = Cellular Toxicity (caspase-3) MRC-5 (AID 659)
In short: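 Luminescence from caspase-cleaved aminoluciferin substrate (Caspase-Glo 3/7, 1 hr RT) reports caspase 3/7 activity in MRC-5 lung fibroblasts after 16 hr compound exposure. Normalized to DMSO basal and 10 uM staurosporine as 100%; AC50 from Hill fits.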

[19] = Cellular Toxicity (caspase-3) Mesangial (AID 660);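 further: cells exposed to compound for 16 h before the caspase read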
In short: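 Human renal glomerular mesangial cells (1000/well) were treated with compounds for 16 h at 37 °C in complete medium, then caspase 3/7 activity was read by Caspase-Glo luminescence. Data were normalized to DMSO and 100 uM tamoxifen; AC50 from Hill fits.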

[20] = Cellular Toxicity (caspase-3) SK-N-SH (AID 661)
In short: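 SK-N-SH human neuroblastoma cells (1500/well) were treated with compounds for 16 hr at 37 °C in complete medium; caspase 3/7 activity was read by Caspase-Glo luminescence. AC50 came from Hill fits of data normalized to DMSO and 10 uM staurosporine.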

[21] = Cellular Toxicity (caspase-3) H-4-II-E (AID 663);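 further: cells exposed to compound for 16 hr before readout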
In short: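 Luminescence from caspase-cleaved aminoluciferin substrate, read 20 min after reagent addition, reports caspase 3/7 activation in rat H-4-II-E cells after 16 hr compound exposure. Normalized to DMSO (basal) and 100 uM tamoxifen (100%); AC50 from Hill fits.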

[22] = Cellular Toxicity (caspase-3) Hek293 (AID 664);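 further: cells exposed to compound for 16 h at 37 °C before readout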
In short: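 HEK293 cells were exposed to compounds in complete medium for 16 hr at 37 °C, then caspase-3/7 activity was read by Caspase-Glo 3/7 luminescence after 20 min at room temperature. Data normalized to DMSO and 100 uM tamoxifen; AC50 from Hill fits.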

[23] = Cellular Toxicity (caspase-3) N2a (AID 665); conditions: N2a cells, luminescence, normalized: DMSO 0%, 10 µM staurosporine 100%; at 92.2 µM (top of the series);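 further: compound exposure lasted 16 h at 37 °C before readout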
In short: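 Mouse N2a neuroblastoma cells (1500/well) were treated with compounds for 16 h at 37 °C, then caspase-3/7 activity was read by Caspase-Glo luminescence after 1 h at room temperature. Data were normalized to DMSO and 10 uM staurosporine; AC50 from Hill fits.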

[24] = Cellular Toxicity (caspase-3) NIH 3T3 (AID 666);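 further: 0% = DMSO basal and 100% = 100 µM tamoxifen stimulation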
In short: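 Mouse NIH 3T3 fibroblasts (1000 cells/well) were treated with compound for 16 hr at 37°C in complete medium; caspase-3/7 activity was read by Caspase-Glo luminescence. Normalized to DMSO and 100 uM tamoxifen; AC50 from Hill fits.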

[25] = Cellular Toxicity (caspase-3) Renal Proximal Tubule (AID 667); conditions: renal proximal tubule cells; at 91.7 µM (top of the series), primary cells freshly taken from rat, solvent-only wells 0%, staurosporine 100% unless noted;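 further: cells exposed to compound for 16 hours at 37 °C before detection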
In short: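 Caspase-Glo 3/7 read-out, rat primary kidney proximal tubule cells. Compound exposure 16 h, 37 °C; detection after 1 h at RT. Activity scaled to DMSO and 10 uM staurosporine.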

[26] = molecular target: Cytochrome P450 3A4 (Homo sapiens) (UniProt P08684); assay: qHTS Assay for Activators of Cytochrome P450 3A4 (AID 885); further: nearly all actives have a fitted effect of over 65% in size
In short: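 Human CYP3A4 (20 nM) with Luciferin-PPXE at 25 uM (its KM) in 200 mM KPO4; 10 min compound preincubation, then NADPH regeneration and 60 min reaction at RT. Luciferin read by luminescence; normalized to 57 uM ketoconazole full inhibition.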

[27] = Cell Viability - LYMP2-001 (AID 921);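 further: cells exposed to compound for 24 h at 37 °C; 0% = DMSO only and full inhibition = tetraoctylammonium bromide control wells; nearly all actives have a fitted effect of over 70% in size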
In short: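 A lymphoblastoid cell line of human origin was treated with library compounds across a concentration series for 24 hours, and viable cell number was estimated from ATP-driven luciferase light output. Hill modeling gave AC50.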

[28] = MultiTox-Fluor Cytotoxicity Assay - LYMP1-001 - Dead Cells (AID 946);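 further: 0% = DMSO and 100% = tetraoctylammonium bromide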
In short: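 LYMP1-001 lymphoblastoid cells (2500/well) treated 16 h at 37 C. Dead-cell protease cleavage of bis-AAF-R110 read at Ex/Em 485/520. Normalized to DMSO and 15 uM tetraoctylammonium bromide; AC50 from Hill fits.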

[29] = Cell Viability - LYMP1-002 - Assay at 16 hr (AID 948);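 further: 0% = DMSO alone and full effect = 92 µM tetraoctylammonium bromide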
In short: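 In this qHTS, lymphoblastoid LYMP1-002 cells (human) receive compounds for 16 hr at 37 C. Viability is taken from CellTiter-Glo ATP luminescence, and AC50 derives from standard Hill fits.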

[30] = MultiTox-Fluor Cytotoxicity Assay - LYMP1-002 - Live Cells (AID 955); further: on the % scale 0 is the no-effect control and ±100 the full control effect
In short: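 Human lymphoblastoid LYMP1-002 cells, 2500/well in complete medium, rested 5 hr at 37 C, then exposed to compounds for 16 hr at 37 C. Live-cell protease cleavage of GF-AFC read by fluorescence (Ex/Em 405/510) after 60 min at room temperature; AC50 from Hill fits.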

Chain of Cytochrome P450 3A4 (Homo sapiens) (P08684 whole entry, looked up): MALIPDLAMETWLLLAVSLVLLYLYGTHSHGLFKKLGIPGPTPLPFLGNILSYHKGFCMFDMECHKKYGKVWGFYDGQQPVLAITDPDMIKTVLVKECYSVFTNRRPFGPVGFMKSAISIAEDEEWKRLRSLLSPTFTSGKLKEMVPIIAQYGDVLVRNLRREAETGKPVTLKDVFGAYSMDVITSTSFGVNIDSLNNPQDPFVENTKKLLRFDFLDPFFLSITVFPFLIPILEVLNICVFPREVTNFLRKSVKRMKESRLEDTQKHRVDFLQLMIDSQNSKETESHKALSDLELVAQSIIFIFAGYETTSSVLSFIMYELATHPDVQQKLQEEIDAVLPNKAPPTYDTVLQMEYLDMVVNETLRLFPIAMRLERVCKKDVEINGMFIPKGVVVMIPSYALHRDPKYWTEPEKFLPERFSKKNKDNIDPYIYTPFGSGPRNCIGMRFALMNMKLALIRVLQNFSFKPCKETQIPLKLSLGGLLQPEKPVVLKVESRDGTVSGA

COC1=CC(=O)OC(CCc2ccccc2)C1 (stereo not given)
inactive: Potency [1] > 92 µM | Potency [2] > 92 µM | Potency [3] > 92 µM | Potency [4] > 92 µM | Potency [5] > 92 µM | Potency [6] > 92 µM | outcome [7] | activity change, negative = cytotoxicity [8] -9.01% | Potency [9] | Potency [10] | Potency [11] | activity change, negative = cytotoxicity [12] -1.23% | outcome [13] | outcome [14] | caspase-3 activation [15] 0.972% | outcome [16] | outcome [17] | outcome [18] | outcome [19] | outcome [20] | outcome [21] | outcome [22] | caspase-3 activation [23] -5.42% | outcome [24] | caspase-3 activation [25] 1.48% | Potency [26] | Potency [27] | Potency [28] | Potency [29] | outcome [30]
